# The supplement of paper PMC13380429
# Legend:
# [1] = tested on: Vero E6 infected with SARS-CoV-2; experiment: morphology score (similarity to uninfected cells); higher = more like uninfected cells; conditions: 24 h
# [2] = tested on: Vero E6 infected with SARS-CoV-2; experiment: SARS-CoV-2 infection rate relative to infected DMSO; higher = more infection, active = 60 or less; conditions: 24 h
SMILES,morphology score [1],SARS-CoV-2 infection rate [2]
CCS(=O)(=O)N1CCC([C@@H](C)n2c(C)c(C(=O)NCc3c(OC)cc(C)[nH]c3=O)c3ccccc32)CC1 (10 µM),-0.000259,102% (inactive)
CNC(=O)c1ccccc1Nc1nc(Nc2ccc(N3CCOCC3)cc2OC)ncc1Cl (10 µM),-0.217,97.5% (inactive)
C=C(C)[C@@H]1CC=C(CO)CC1 [perillyl-alcohol] (10 µM),0.0351,100% (inactive)
O=C1NC(=O)c2cc(Nc3ccc(F)cc3)c(Nc3ccc(F)cc3)cc21 (10 µM),0.329,77.5% (inactive)
C=CCOc1ccccc1OCC(O)CNC(C)C (centres undefined) [oxprenolol] (10 µM),-0.183,114% (inactive)
N=C(N)S/C=C\C(=O)O (10 µM),0.101,108% (inactive)
Cn1ncc(Cl)c1-c1cc(C(=O)N[C@H](CN)Cc2ccc(F)c(F)c2)oc1Cl [uprosertib] (10 µM),0.441,96.5% (inactive)
CCc1cccc(CC)c1NC(=O)CN(CC(=O)O)CC(=O)O [etifenin] (10 µM),0.115,109% (inactive)
N#Cc1ccc(N2N=C3c4ccc(C(=O)O)cc4CC[C@@H]3[C@@H]2C2CCCC2)cc1Cl (10 µM),-0.174,108% (inactive)
O=C(CN1CCNCC1)NC1CCCCC1 [esaprazole] (10 µM),0.0266,104% (inactive)
NC(=O)c1[nH]cnc1O (10 µM),-0.0334,107% (inactive)
CC(=O)NS(=O)(=O)c1ccc(NC(=O)c2ccccc2C(=O)O)cc1 [phthalylsulfacetamide] (10 µM),0.21,99.5% (inactive)
